# Test results: the supplement of paper PMC11624193, “Coupling cellular drug-target engagement to downstream pharmacology with CeTEAM” (Nature Communications, 2024)
# Where “and” joins values, the source holds several entries; their conditions need not be identical. Identical values can stand only once. Counter-ions that a name gives are not always drawn. ± gives the standard deviation of the averaged measurements.
# Molecular target: PARP1 L713F-nLuc biosensor (HCT116) (UniProt P09874)
# Test: PARP1 L713F-nLuc/akaLuc ratio relative to DMSO control (biosensor stabilization) (fold change); higher = more PARP1 biosensor stabilization (target engagement / stabilizer), active = hit call of the paper
# Conditions: stock concentration (mM; final µM = stock mM x 1): 10; 24 h;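 active = log2 fold change beyond 2 SD from the library mean after excluding viability outliers; inactive = within 2 SD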
# Chain of PARP1 L713F-nLuc biosensor (HCT116) (P09874 whole entry L713F, looked up): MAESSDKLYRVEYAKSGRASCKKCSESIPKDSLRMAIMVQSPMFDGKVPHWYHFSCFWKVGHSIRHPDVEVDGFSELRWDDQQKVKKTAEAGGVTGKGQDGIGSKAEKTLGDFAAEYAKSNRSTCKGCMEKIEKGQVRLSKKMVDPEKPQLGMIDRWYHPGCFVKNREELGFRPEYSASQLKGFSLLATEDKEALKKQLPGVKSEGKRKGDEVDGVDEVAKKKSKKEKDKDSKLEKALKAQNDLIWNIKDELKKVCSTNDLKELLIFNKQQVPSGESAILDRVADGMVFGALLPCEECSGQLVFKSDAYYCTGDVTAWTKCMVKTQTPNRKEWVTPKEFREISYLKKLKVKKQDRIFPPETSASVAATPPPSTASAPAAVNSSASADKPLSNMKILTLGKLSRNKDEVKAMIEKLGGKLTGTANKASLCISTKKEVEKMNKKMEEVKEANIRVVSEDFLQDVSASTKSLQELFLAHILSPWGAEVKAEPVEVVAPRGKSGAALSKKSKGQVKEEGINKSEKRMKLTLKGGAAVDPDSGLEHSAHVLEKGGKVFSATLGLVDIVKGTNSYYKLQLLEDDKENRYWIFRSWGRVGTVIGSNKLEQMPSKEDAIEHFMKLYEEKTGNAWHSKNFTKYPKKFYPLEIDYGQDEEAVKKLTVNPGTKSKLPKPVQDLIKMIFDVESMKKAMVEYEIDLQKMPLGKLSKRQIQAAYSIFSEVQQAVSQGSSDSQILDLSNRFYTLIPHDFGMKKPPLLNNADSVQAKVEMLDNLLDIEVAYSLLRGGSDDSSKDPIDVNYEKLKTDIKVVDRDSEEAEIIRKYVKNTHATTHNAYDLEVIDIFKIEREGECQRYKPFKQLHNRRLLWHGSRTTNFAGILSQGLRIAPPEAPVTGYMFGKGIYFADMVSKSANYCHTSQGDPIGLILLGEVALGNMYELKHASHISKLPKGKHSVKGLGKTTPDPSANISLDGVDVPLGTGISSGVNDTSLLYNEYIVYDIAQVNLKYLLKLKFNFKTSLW
row,Structure (SMILES),PARP1 L713F-nLuc/akaLuc ratio
1,CC[C@@](C)(Nc1ccnc(-c2c[nH]c3ncccc23)n1)C(=O)NCC(F)(F)F [Decernotinib (VX-509)],0.506 (inactive)
2,CC(C)N(CCCNC(=O)Nc1ccc(C(C)(C)C)cc1)C[C@H]1O[C@@H](n2cc(Br)c3c(N)ncnc32)[C@H](O)[C@@H]1O,0.82 (inactive) and 0.934 (inactive)
3,NC(=O)c1cc(F)cc2c1C(=O)N(C1CCN(C3CCC(F)(F)CC3)CC1)C2,6 (active)
4,CC1=C2C(=O)O[C@@H](c3ccoc3)[C@]2(C)CCC1 [Fraxinellone],0.831 (inactive)
5,N#C/C(=C\c1ccc(O)c(O)c1)C(=O)NCc1ccccc1,1.13 (inactive) and 0.936 (inactive)
6,COc1cc2c(NC3CCN(C4CCCCC4)CC3)nc(N3CCCN(C(C)C)CC3)nc2cc1OCCCN1CCCCC1,0.886 (inactive)
7,CC(C)(C)c1cc(NC(=O)Nc2ccc(-c3cn4c(n3)sc3cc(OCCN5CCOCC5)ccc34)cc2)no1 [Quizartinib (AC220)],0.802 (inactive)
8,CN1CCN(c2ccc(Nc3ncc4cc(C#N)c(=O)n(C5CCCC5)c4n3)cc2)CC1,0.701 (inactive)
9,COc1cccc(-n2c(=O)[nH]c3cc(Cl)n(-c4ccc(-c5cccc(OC)c5O)cc4)c3c2=O)c1,0.814 (inactive)
10,CC(C)Nc1cc(-c2c[nH]c(C(=O)N[C@H](CO)c3cccc(Cl)c3)c2)c(Cl)cn1,0.364 (inactive)
11,CC1=C(C)C(=O)C(C(C)(C)CC(=O)N(CCCCSC[C@H]2O[C@@H](n3cnc4c(N)ncnc43)[C@H](O)[C@@H]2O)Cc2cccc(-c3ccc(Cl)cc3)c2)=C(C)C1=O,0.784 (inactive)
12,COc1ccc(C2(CNC(=O)c3ccc(NC(=O)c4ccco4)cc3)CCOCC2)cc1,1.23 (inactive)
13,NC(=O)c1cccc(N)c1 [3-Aminobenzamide],0.995 (inactive)
14,CS(=O)(=O)c1ccc(Oc2cc(F)cc(C#N)c2)c2c1C(O)C(F)C2 (centres undefined),0.836 (inactive)
15,COc1cc(Nc2ncc3c(n2)-c2ccc(Cl)cc2C(c2c(F)cccc2OC)=NC3)ccc1C(=O)O [Alisertib (MLN8237)],1.12 (inactive)
16,CN(C)C(=N)NC(=N)N [Metformin HCl],0.701 (inactive)
17,COc1c(CN)cc(CN)cc1OCCCN1Cc2ccccc2C1 [MS31 (trihydrochloride)],0.851 (inactive)
18,CCOC(=O)NCCCC(=O)NCCc1ccccc1 [Santacruzamate A],0.97 (inactive)
19,CN(C)C(=N)NC(=N)N [Metformin],1.5 (inactive)
20,Cc1cc(C)c(CNC(=O)c2cc(Cl)c3c(c2C)O[C@@](C)([C@H]2CC[C@H](N(C)C)CC2)O3)c(=O)[nH]1 [Valemetostat (tosylate)],1.05 (inactive)

row,Structure (SMILES),PARP1 L713F-nLuc/akaLuc ratio
1,Cc1ccc(Oc2nc3cc(-c4ccc(-c5ccccc5)cc4)c(Cl)cc3[nH]2)cc1C(=O)O,0.635 (inactive)
2,O=C(Nc1c[nH]nc1-c1nc2ccc(CN3CCOCC3)cc2[nH]1)NC1CC1,2.07 ± 0.91
3,COc1cc(OC)c2c(=O)[nH]c(-c3cc(C)c(OCCO)c(C)c3)nc2c1 [Apabetalone],1.28 (inactive)
4,CC(NC(=O)c1ccccc1/N=C/c1c(O)ccc2ccccc12)c1ccccc1 (centres undefined) [Sirtinol],0.699 (inactive)
5,Cc1nc(F)ccc1-c1cc(Cn2ccn(C)c2=N)cc(C(=O)NCc2ccc(Cl)c(Cl)c2)c1,0.928 (inactive)
6,Cc1cnc(Nc2ccc(OCCN3CCCC3)cc2)nc1Nc1cccc(S(=O)(=O)NC(C)(C)C)c1,0.333 (active)
7,Cc1c(-c2cnccn2)ssc1=S [Oltipraz],0.846 (inactive)
8,COC(=O)c1ccc(N2CCN(C)CC2)c(NC(=O)c2cccc(OC)c2)c1,0.856 (inactive)
9,O=C(O)CC[C@H](O)C(=O)O [L-2-Hydroxyglutaric acid (disodium)],1.2 (inactive)
10,CCCCCCCCCCCCC/C=C/[C@@H](O)[C@H](CO)NC(=O)CCCCCCC [C8-Ceramide],0.658 (inactive)
11,N#Cc1c(-c2ccccc2)cc(-c2cc(Br)ccc2O)[nH]c1=O,0.708 (inactive)
12,Nc1[nH]c(=O)nc2c1ncn2[C@@H]1O[C@H](CO)[C@@H](O)[C@H]1O [Crotonoside],0.835 (inactive)
13,Cc1csc(-c2nnc(Nc3ccc(Oc4ncccc4-c4ccnc(N)n4)cc3)c3ccccc23)c1,1.02 (inactive)
14,O=c1sn(-c2cccc3ccccc23)c(=O)n1Cc1ccccc1 [Tideglusib],1.22 (inactive)
15,CC(=O)c1c(C)cc2cccc(O)c2c1O [Nepodin],0.91 (inactive)
16,Cc1cc(C(C)Nc2ccccc2)c2nc(N3CCOCC3)cc(=O)n2c1 (centres undefined),0.773 (inactive)
17,COc1cccc2c1c(O)c(C(=O)N(C)c1ccc(C(F)(F)F)cc1)c(=O)n2C [Tasquinimod],1.12 (inactive)
18,CNCc1ccc(-c2cc3cc(F)cc(C(N)=O)c3o2)cc1 [Mefuparib (hydrochloride)],10.5 (active)
19,CCCCCCCCCCCCC/C=C/[C@@H](O)[C@@H](N)CO [D-erythro-Sphingosine],1.21 (inactive)
